Screening results deposited in PubChem by several laboratories.
PrP 5UTR inh: suppresses PrP 5' UTR mRNA reporter expression. inhibition, % (test concentration not listed). actives 0.35% (n = 340,000). cell-based PrP 5' UTR mRNA reporter, plate reader; in the data active = inhibition above about 52%; also: 0 = median of the neutral control wells
CCHF vOTU inh: blocks the CCHF virus ovarian tumor domain protease | inhibition, % at 11.5 µM | CCHFV vOTU protease, Pep-AMC fluorescence | actives 0.55% (n = 370,000); in the data active = inhibition above about 30%; also: 0% = vehicle wells with enzyme and 100% = no enzyme wells
PrPC surface inh: inhibitors of human cell surface prion protein PrPC; P04156; TR-FRET read-out; inhibition, % at 13.8 µM; actives 0.43% (n = 370,000); AID 720596; in the data active = inhibition above about 24%; also: 0% = median of the test wells and 100% = reference compound wells
Y pestis TopoI: inhibitors of Yersinia pestis topoisomerase I | Y. pestis Topo-I cleavage product accumulation, plate reader | activity, % at 10 µM | actives 0.064% (n = 360,000) | AID 504884; in the data active = activity above about 50%, passing the limit was not always enough
BJeLR viability: kills HRASV12-expressing BJeLR cells; BJeLR (HRASV12) viability, CellTiter-Glo ATP luminescence, 48 h; inhibition, % (test concentration not listed); actives 0.17% (n = 300,000); AID 1554; in the data active = inhibition above about 50%
PfHsp40 yeast: rescue of PfHsp40-mediated yeast toxicity; S. cerevisiae expressing PfHsp40, growth rescue, ATP luminescence; growth rescue, % at 12.5 µM; actives 0.68% (n = 340,000); AID 504582; in the data active = growth rescue above about 28%, passing the limit was not always enough;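 also: yeast W303a lacking pdr1 and pdr3 grown in galactose medium; growth measured after three days at 30 °C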
The depositor's hits bear a star; . = no result shown; ! = not confirmed by another sample. Most compounds without a hit are left out; they make up all but 2% or so of the library.

SMILES	PrP 5UTR inh	CCHF vOTU inh	PrPC surface inh	Y pestis TopoI	BJeLR viability	PfHsp40 yeast
O=C(OCC#CCSc1nnc(-c2cccc3ccccc23)o1)c1ccsc1	.	.	-4	.	.	.
O=C(Cn1nnc(-c2ccccc2Cl)n1)N/N=C/c1ccc2c(c1)OCO2	-9	-5	9	25	-12	60*
CCCCCCCCN1C(=O)[C@H](CC(=O)NCC2CCCCC2)C[C@@]2(C(=O)OCC)CCCC=C12	.	20	4	.	.	.
Cc1ccccc1NC(=O)CN1C(=O)NC(C)(c2ccc3c(c2)OCO3)C1=O (stereo not drawn)	-14	-8	-2	2	-12	35*
c1ccc(-c2n[nH]c(-c3ccccc3)c2-c2nc3ccccc3[nH]2)cc1	-26	-12	23	5	-5	30*
O=C(NCCCc1ccccc1)OC1CC2CC1[C@H]1CCCCN1C2 (stereo partly drawn)	.	-5	5	.	.	.
CCCCCCNC(=O)CC(c1ccccc1)c1cc(Br)ccc1O (stereo not drawn)	-5	24	10	23	-6	40*
Cc1ccsc1C(=O)N1CCCC(CCC(=O)NCc2ccccc2F)C1 (stereo not drawn)	-25	20	6	1	-3	37*
O=[N+]([O-])c1cncc2[nH]cnc12	.	-6	-42	.	.	.
CS(=O)(=O)NNC(=O)Cn1nnc(-c2cc(C(F)(F)F)cc(C(F)(F)F)c2)n1	.	11	-1	-8	-6	.
Cc1ccc(NC(=O)c2ccc(CS(=O)(=O)Cc3ccccc3C)o2)cc1C	.	3	-5	.	.	.
Cc1ccc(NC(=O)Cc2cccc(OC(F)F)c2)c(S(=O)(=O)N2CCOCC2)c1	.	12	15	.	.	.
COc1ccc(O)c(C(=O)CC(=O)c2cccnc2)c1	-83	-61	-1	-4	.	-1
O=C(NC(=S)Nc1ccc(CN2CCCCC2)cc1)c1ccco1	-33	-12	3	5	5	128*
COc1cc(NC(=O)c2cccs2)c(OC)cc1NC(=O)CCC(=O)Nc1ccc2ncccc2c1	-22	-1	-1	26	58*	0
CN(C(=O)[C@@H](Cc1ccccc1)NC(=O)[C@H]1O[C@@H](n2ccc(=O)[nH]c2=O)[C@H](O)[C@@H]1O)C1CCCCC1	.	9	-4	.	.	.
CN1C(=O)[C@@]2(C3=C(CCCC3=O)OC3=C2C(=O)CC(C)(C)C3)c2ccccc21	.	-15	-4	.	.	.
Cc1ccc(Cc2c(-c3ccc(C#N)cc3)nc3ccc(C)cn23)cc1	.	14	-4	.	.	.
COc1ccc(C(=O)CC(=O)C(=O)Nc2ccccc2)cc1	2	11	0	-10	-3	57*
c1ccc2nc(-c3nc4ccccc4o3)ccc2c1	.	-28	-24	12	53*	1
COc1ccc(S(=O)(=O)Nc2ccc(O)c3ccccc23)cc1	-20	82*	-17	-6	2	-2
Cc1ccc(C(C)(C)C)cc1S(=O)(=O)Nc1ncnc2sccc12	-14	10	1	5	.	251*
COc1ccc(CN2CCN(Cc3ccccc3)C(CCO)C2)cc1OC (stereo not drawn)	3	-8	-4	1	-9	-1
O=C1C=C(c2ccccc2)C(=O)N1Nc1ccccc1	-1	5	1	-2	-9	264*
O=c1c(O)cccc2cc(O)c(O)c(O)c12	8	10	9	-24	-3	627*
SMILES	PrP 5UTR inh	CCHF vOTU inh	PrPC surface inh	Y pestis TopoI	BJeLR viability	PfHsp40 yeast
CN(c1ccc(NC(=O)CCc2c[nH]c3ccccc23)cc1)c1ccccn1	.	4	12	.	.	.
CC(C)n1cnc2c(NCc3ccccc3)cc(Cc3ccc(F)cc3)cc21	-11	24	4	5	.	115*
CSC1=N/C(=C\c2ccccc2)C(=O)N1C	-13	2	0	3	-12	40*
Cc1[nH]c2ccccc2c1CC(=O)Nc1ccc(Nc2cccnc2)c(-c2ccc(Oc3ccccc3)cc2)c1	.	11	-1	.	.	.
COc1cccc(CN(C)C(=O)[C@@H](Cc2ccccc2)NC(=O)[C@H]2O[C@@H](n3ccc(=O)[nH]c3=O)[C@H](O)[C@@H]2O)c1	.	-2	0	.	.	.
Oc1ccc2c3c1O[C@H]1c4oc5ccccc5c4C[C@@]4(O)[C@@H](C2)N(CC2CC2)CC[C@]314	17	2	1	11	5	34*
